Source: PubChem BioAssay (National Center for Advancing Translational Sciences (NCATS))
Tau fluor cs: counter-screen for tau fibril formation inhibitors. AID 1463. hit rate 0.93% among 280,000. tau K18 P301L Alexa594 fluorescence, heparin fibrillization. Potency, µM (top dose mostly 57.7 µM), without a hit: at the top dose activity change, negative = decrease; note: potency is the fitted concentration of half-maximal effect; nearly all actives have a fitted effect of over 55% in size
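Human tau K18 P301L (15 uM unlabeled, 0.24 uM Alexa 594-labeled) in 100 mM sodium acetate pH 7 with 20 uM heparin, 6 hr at 37 C. ThT 30 uM added, 1 hr ambient; Alexa 594 FP and total fluorescence read at 555/632 nm.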
Sfp inh: Sfp phosphopantetheinyl transferase inhibition. Q9F4F7. Biochemical Sfp PPTase activity, qHTS. Potency, µM, inactives show largest response in the series, negative = inhibition, hits mostly inhibitors. hit rate 3.5% among 310,000. AID 1490;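 note: the enzyme is Sfp with the accession as filed and its product quenches rhodamine fluorescence; potency is the fitted concentration of half-maximal effect; 0% = enzyme reaction without inhibitor and -100% = no enzyme wells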
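With Hepes-Na pH 7.6 buffer containing 10 mM MgCl2, Sfp (15 nM) modified BHQ-2-YbbR (12.5 uM) using rhodamine-CoA (5 uM). Two reads 30 minutes apart at 525/598 nm yielded each well's rate.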
FBPA coupling cs: counter-screen for Giardia aldolase inhibitors: coupling enzyme system; activity change, negative = inhibition, % at 58.2 µM, hits read low; coupling enzyme system counterscreen, AmpLite Red fluorescence; hit rate 0.67% among 290,000; AID 2472; in the data active = activity change below about -30%
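Counterscreen lacking aldolase: glyceraldehyde-3-phosphate coupling-enzyme reagent preincubated 10 min at RT with compound (at 57.5 uM final), then substrate/coupling system with AmpLite Red added; fluorescence read at 525/598 nm after 20 min RT.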
G9a inh: blocks human histone lysine methyltransferase G9a. Q96KQ7. G9a H3K9 monomethylation, AlphaScreen, 2 h. Potency, µM (titrated, usually from 102 µM), without a hit: top-dose activity, negative = inhibition, hits mostly inhibitors. hit rate 8.8% among 350,000; note: potency is the fitted concentration of half-maximal effect; nearly all actives have a fitted effect of over 75% in size
Target sequence (Q96KQ7 913-1193 limits assumed): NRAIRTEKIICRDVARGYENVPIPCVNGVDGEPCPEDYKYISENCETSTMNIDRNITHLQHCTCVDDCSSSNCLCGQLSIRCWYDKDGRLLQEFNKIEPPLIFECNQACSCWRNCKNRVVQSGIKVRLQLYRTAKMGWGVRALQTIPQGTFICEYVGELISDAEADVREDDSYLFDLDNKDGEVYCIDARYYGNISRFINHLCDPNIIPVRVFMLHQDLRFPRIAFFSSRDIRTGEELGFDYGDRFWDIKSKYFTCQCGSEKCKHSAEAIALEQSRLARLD
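Readings reflect AlphaScreen signal from monomethyl-H3K9 antibody detection. HMT at 20 nM; substrate b-H3K9 500 nM; cofactor SAM 20 uM; 2 h RT reaction; compounds tested as titrations in qHTS with 15 min preincubation.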
Tau fibril FP: blocks human tau fibril formation measured by polarization. P10636. K18 P301L tau heparin fibrillization, Alexa594 FP, 6 h. Potency, µM (highest dose often 57.7 µM), without a hit: at the top dose activity, negative = inhibition, usual class: inhibitors. hit rate 0.39% among 280,000. AID 1468; note: potency is the fitted concentration of half-maximal effect; nearly all actives have a fitted effect of over 55% in size
Target sequence (P10636 561-689 P618L limits assumed): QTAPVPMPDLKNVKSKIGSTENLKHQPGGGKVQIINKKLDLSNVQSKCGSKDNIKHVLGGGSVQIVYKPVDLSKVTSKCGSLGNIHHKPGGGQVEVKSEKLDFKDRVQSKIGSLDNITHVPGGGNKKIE
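Human tau K18 […] P301L fragment, 15 uM unlabeled plus 0.24 uM Alexa 594-labeled tau (final), with compound and 20 uM heparin in 100 mM sodium acetate pH 7; 6 hr at 37 C, then Alexa 594 FP read.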
Tau fibril ThT: blocks human tau fibril formation measured by thioflavin T; P10636; recombinant tau K18 P301L, heparin-induced fibrillization, ThT fluorescence; Potency, µM (highest dose often 57.4 µM), without a hit: at the highest dose activity, negative = inhibition, hits mostly inhibitors; hit rate 2.1% among 270,000; AID 1460; note: potency is the fitted concentration of half-maximal effect; nearly all actives have a fitted effect of over 55% in size
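ThT emission at 510 nm, taken 1 hr after adding 30 uM dye, quantifies aggregates formed when 20 uM heparin acts on human tau K18 P301L for 6 hr at 37 C.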
Starred values were filed as active, the others as inactive; ? = inconclusive; nt = no result shown; [ ] = remark or other dose. An excerpt weighted towards active compounds, which were near 11% of everything screened. Unless noted, calls come from the whole dose curve; as a rule, active = well fitted curve in the direction sought with a large enough effect; inconclusive = small, poorly fitted or top-dose-only effect, or another doubt; inactive = no such curve, though single readings can be large; an effect the other way counts as inactive or inconclusive. Unless noted, % is set by controls: 0 for no effect and ±100 for the full control effect.

SMILES | Tau fluor cs | Sfp inh | FBPA coupling cs | G9a inh | Tau fibril FP | Tau fibril ThT
O=S(=O)(c1ccccc1)c1nc(-c2ccco2)oc1NCc1ccccc1 | -24% | 3% | -2 | 35µM* | 1% | ?
COc1ccccc1N1CCN(C(=O)CSc2ncccc2-c2nc3ccccc3[nH]2)CC1 | ? | 3% | 3 | 45µM* | -1% | ?
C/C(CCN1CCCc2nc(C)c(C)cc21)=N\O[C@@H](C)c1cn([C@H](CO)Cc2ccccc2)nn1 | 1%[11.6 µM] | 20% | 1 | nt | 7%[11.6 µM] | -4%[11.5 µM]
CCOc1ccc(CCNC(=O)C(CC)n2nc(C)c3c(C)n(-c4ccccc4)nc3c2=O)cc1 (centres undefined) | 2% | nt | nt | -4%[59 µM] | 7% | -3%
Cn1c(=N)n(CC(=O)c2ccc(Br)s2)c2ccccc21 | -10% | -2% | -1 | ? | ? | 6%
Nc1c(-c2n[nH]c(=S)n2-c2ccc(Cl)cc2Cl)cnn1-c1ccccc1 | 7% | 3% | -1 | 4.5µM* | 3% | nt
COC(=O)c1ccccc1NC(=O)CSc1nc(C)cc(C)n1 | -4% | -15% | 0 | -4% | 8% | -4%
Cc1ccc(-n2c(=O)c3c(C)c(C)sc3n(CC(=O)NCc3ccccc3)c2=O)cc1C | -4% | nt | nt | -4%[59 µM] | -10% | 5%
CCOc1cc(Br)cc(C2NC(=O)c3c(sc4c3CCN(C)C4)N2)c1O (centres undefined) | -20% | nt | nt | ? | -12% | 16µM*
COc1ccccc1S(=O)(=O)Cc1ccc(C(=O)NCCN2CCCCCC2)o1 | 1% | 2% | 3 | 50µM* | -1% | -5%
Cc1ccc(NC(=O)CN2C(=O)N/C(=C/c3ccccc3OCc3cccc(C(=O)O)c3)C2=O)cc1 | nt | 89µM* | 12 | 45µM* | nt | nt
CCc1nc(SCC(=O)NNC(=O)C(C)C)c2ccccc2n1 | -15% | 4% | 4 | 20%[59 µM] | -10% | ?
[O-][n+]1c2ccccc2cc2ccccc21 | nt | nt | nt | 25%[2.33 µM] | nt | nt
CNC(=S)N(CCc1c(C)[nH]c2ccc(C)cc12)Cc1cccs1 | 20µM*[quencher] | 14% | 0 | 45µM* | 6% | ?
Cc1cccc(OCCn2nnc3ccccc32)c1C | nt | 7% | 2 | 39% | nt | nt
CCn1c(SCC(=O)Nc2ccc(N(C)C)cc2)nnc1-c1ccco1 | nt | 10% | 1 | 40µM* | nt | nt
COc1ccc(C2=Nn3c(nnc3-c3ccco3)SC2)cc1OC | -9% | ? | 2 | -17%[59 µM] | -5% | ?
C=C(C)CN1C(=O)C(O)(CC(=O)c2ccc3c(c2)OCCO3)c2ccccc21 (centres undefined) | -1% | 24% | -1 | 4%[12.7 µM] | -2% | 1%
Cc1ccc(S(=O)(=O)Nc2ccc3nc(-c4cccc(Cl)c4)oc3c2)cc1 | ? | nt | nt | 5%[59 µM] | ? | -1%
CCOc1ccc(C(=O)c2cn(CC(=O)Nc3ccc4c(c3)OCCO4)c3ccc(OC)cc3c2=O)cc1 | -25% | nt | nt | ? | 1% | -7%
CN(C)c1ccc(N=Nc2ccccc2C(=O)OCC(=O)N(C)c2ccccc2)cc1 | 4% | ? | -5 | 8.9µM* | ? | 1.6µM*
CN(C)c1oc(-c2ccc(COc3ccccc3)o2)nc1C#N | ? | nt | nt | 14µM* | 8% | ?
CN(C)C(CNc1ncccn1)c1ccccc1 (centres undefined) | nt | 18% | 1 | 9% | nt | nt
CN(C)CC(CCC(CN(C)C)C(=O)c1ccccc1)C(=O)c1ccccc1 (centres undefined) | -2% | -8% | -1 | 45µM* | ? | 7%
CN1CCc2c(sc(N)c2C(=O)O)C1 | -10% | 28µM* | -7 | 28µM* | ? | ?
SMILES | Tau fluor cs | Sfp inh | FBPA coupling cs | G9a inh | Tau fibril FP | Tau fibril ThT
O=C(O)CCC(=O)CCC(=O)c1ccc(Cl)cc1 | -8% | ? | 3 | ? | -10% | -7%
COc1cccc(CNCc2ccc(OC)cc2OC)c1 | nt | -14% | 1 | 8.9µM* | nt | nt
Brc1cccc(-c2cnc3n2CCCCC3)c1 | -10% | -17% | 26 | 45µM* | 3% | -4%
Cc1cccc(C)c1OCCCCn1c(C2CC(=O)N(c3ccc(F)cc3)C2)nc2ccccc21 (centres undefined) | -10% | nt | nt | 14µM* | -7% | -8%
Cc1ccc(C(=O)OC/C(O)=C(\C#N)c2nc3ccccc3[nH]2)cc1S(=O)(=O)N1CCOCC1 | 0% | 11% | -6 | -7%[59 µM] | 3% | -1%
Clc1ccc(C2=C3CCCCn4c(-c5ccccc5)c[n+](c43)C2)cc1 | -10% | 79µM* | -2 | 14µM* | -9% | ?
O=C(O)c1cccc(-n2cccc2/C=C2\NC(=O)N(Cc3ccc(F)cc3)C2=O)c1 | -1% | -25% | 11 | 22µM* | -1% | 2%
COc1ccc(C(=O)Nc2ncc3c(n2)CC(c2ccco2)CC3=O)cc1 (centres undefined) | -20% | 50µM* | 0 | ? | -1% | ?
Cc1c2c(c(C)n1C)C(C(=O)NC1CCCCC1)N(Cc1ccccc1)C2=O (centres undefined) | -12% | 13% | 1 | 50µM* | -9% | ?
CC(C)=CCC/C(C)=C/Cc1c(O)ccc(C(=O)/C=C/c2ccc(O)cc2)c1O | 4.5µM*[quencher] | 16% | -5 | ? | 7.9µM* | 20µM*
Cc1[nH]n(-c2ccc(Cl)cc2)c(=O)c1N=Nc1cccnc1 | -3% | 8% | -1 | -44% | -7% | nt
O=C1CSc2ccc(C(=O)Nc3cccc(S(=O)(=O)Nc4ccc(Br)cc4)c3)cc2N1 | 10µM*[quencher] | 35µM* | 4 | ? | 18µM* | 6%
COc1cccc(CNC(=O)N2CCC(CN3CCC(C)CC3)CC2)c1 | 0% | nt | nt | 4%[59 µM] | 0% | 6%
CCc1nc(Nc2ccc3c(c2)OCO3)c2oc3ccccc3c2n1 | ? | -23% | -5 | 30%[0.501 µM] | ? | ?
O=C(O)c1ccc(COc2ccccc2/C=C2\NC(=O)N(Cc3ccccc3)C2=O)cc1 | -7% | 9% | 7 | ? | 0% | -7%
O=C(O)CN1C(=O)/C(=C/c2ccsc2)SC1=S | 7% | ? | 13 | 32µM* | -6% | -13%
COc1ccccc1-c1nc2ccccc2c(=O)n1NC(=O)c1cccs1 | 5% | 7% | 0 | 11%[59 µM] | 2% | 7%
O=C(O)CCN1C(=O)C2CCCCC2C1=O (centres undefined) | -10% | 2% | -1 | -63% | -3% | -11%
CSc1nc(C)c(C(=O)Nc2ccccc2)c(-c2ccco2)c1C#N | -4% | 7% | -12 | -8%[59 µM] | 3% | -6%
